A short description of test [1]: qHTS assay to identify small molecule agonists of the vitamin D receptor (VDR) signaling pathway - cell viability counter screen (AID 743224). Further: nearly all actives have a fitted effect of over 50% in size. Further: potency means the concentration at half of the fitted maximal effect. In a few lines: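 CellTiter-Glo viability readout on VDR-bla cells, measured after 16 h of compound treatment at 37C in the same wells.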
(qHTS replaces the single test concentration by a dilution series.)

A short description of test [2]: qHTS assay to identify small molecule agonists of the NFkB signaling pathway (AID 1159509; active means well fitted curve in the direction sought with a large enough effect in the signal ratio in the repeat runs, not every such curve was filed as active; the % refers to the signal ratio; further: series mostly up to about 61 µM). The method in brief: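 Readout: FRET fluorescence, 405 nm excitation, 460/530 nm emission; beta-lactamase expression disrupts FRET. Cells: ME-180 stably carrying NF-kB-driven bla reporter. Compound exposure 5 hr, 37 C, 5% CO2.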
Test [3] can be described thus: qHTS assay to identify small molecule agonists of the endoplasmic reticulum stress response signaling pathway - cell viability counter screen (AID 1159517; calls by dose curve; further: nearly all actives have a fitted effect of over 50% in size; further: potency means the concentration at half of the fitted maximal effect). The method in brief: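 Steps: seed 1,500 ESRE-bla HeLa cells per well; incubate overnight at 37 C, 5% CO2; add compounds in DMSO for 5 hr; run FRET substrate 2 hr RT; add CellTiter-Glo, wait 30 min, read luminescence.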

Test [4] can be described thus: qHTS assay to identify small molecule antagonists of the retinoid-related orphan receptor gamma (ROR-gamma) signaling pathway - cell viability counter screen (AID 1159520). Further: nearly all actives have a fitted effect of over 50% in size. Further: potency means the concentration at half of the fitted maximal effect. In a few lines:
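Tet-on ROR gamma CHO cells were given compounds for 2 hr, then doxycycline hyclate at 1 uM final, and incubated 16 hr at 37 C. Viability was measured as ATP content by CellTiter-Glo luminescence.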

Test [5] in a line: qHTS assay to identify small molecule agonists of the AP-1 signaling pathway - cell viability counter screen (AID 1159525; calls by dose curve; further: nearly all actives have a fitted effect of over 55% in size; further: potency means the concentration at half of the fitted maximal effect). In a few lines: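 Same-well cytotoxicity counter screen of the Tox21 10K library in ME-180 cells. The readout is ATP-dependent luminescence after 5 h compound treatment. Data are normalised to DMSO and tetra n-octyl ammonium bromide controls.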
A short description of test [6]: qHTS assay to identify small molecule agonists of the AP-1 signaling pathway (AID 1159526; calls by dose curve).
Test [7] is described as follows: qHTS assay to identify small molecule agonists of the endoplasmic reticulum stress response signaling pathway (AID 1159516; active means well fitted activation curve with a large enough effect in the signal ratio in the repeat runs, not every such curve was filed as active; the % refers to the signal ratio). In a few lines: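 Fluorescence at 460 and 530 nm (405 nm excitation) reports beta-lactamase from an ER stress response element in HeLa cells treated 5 hr at 37 C.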
The target in test [8] is Nuclear receptor ROR-gamma (Homo sapiens) (UniProt P51449). Nature of the test: qHTS assay to identify small molecule antagonists of the retinoid-related orphan receptor gamma (ROR-gamma) signaling pathway (AID 1159521; further: nearly all actives have a fitted effect of over 50% in size; further: potency means the concentration at half of the fitted maximal effect). In a few lines:
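Tet-on ROR-gamma CHO cells with ROR response element-luciferase reporter; compounds added 2 hr before 1 uM doxycycline induction, then 16 hr at 37 C. Antagonism scored as decreased ONE-Glo luminescence.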

The nature of test [9]: qHTS assay to identify small molecule agonists of the NFkB signaling pathway - cell viability counter screen (AID 1159515; calls by dose curve; further: series mostly up to about 61 µM; nearly all actives have a fitted effect of over 55% in size). In a few lines: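 Tox21 library compounds were tested for cytotoxicity against NFkB-bla ME-180 cells during a 5 hr exposure at 37 C. CellTiter-Glo luminescence served as the viability read-out.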
Test [10] in a line: qHTS assay to identify small molecule antagonists of the vitamin D receptor (VDR) signaling pathway - cell viability counter screen (AID 743225). Further: nearly all actives have a fitted effect of over 50% in size. Further: potency means the concentration at half of the fitted maximal effect. In a few lines:
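VDR-UAS-bla HEK 293T cells were plated and incubated 4 h at 37C, then dosed with compound plus 3 nM (final) 1-alpha,25-dihydroxyvitamin D3 for 16 h. After the 2 h beta-lactamase read, viability in the same wells was read as CellTiter-Glo luminescence after 30 min at room temperature.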

“And” between values parts separate entries of the source, which are not always exact repeats. Equal entries are not always repeated. Results filed as inconclusive are left out. Some compounds were tested as several samples or in several runs, with calls that do not always agree. The source made the active and inactive calls. Unless noted, the call rests on the fitted dose curve; in most records, active means well fitted curve in the direction sought with a large enough effect in the repeat runs; inconclusive means weak or mixed curves; inactive means no such curve, though single readings can be large; an effect the other way counts as inactive or inconclusive.

Regarding `O=S(=O)(Cl)c1ccccc1`, the Potency result in test [1], in [3], in test [4] and in test [5] was “inactive” in each case. The result in test [2] and in test [6] was inactive.

For the compound `O=C(O)COc1ccc(Cl)cc1`, the Potency result in [1] and in test [4] was “inactive” in each case. Moreover, the compound was classed as inactive in test [2], in test [7] and in test [6].

For `CCOC(=O)COc1cc(-c2nn(C)c(OC(F)F)c2Cl)c(F)cc1Cl`, the Potency entry in test [1], in test [3], in test [4] and in test [8] was “inactive” in each case. In addition, the result in test [2] and in test [6] was inactive.

Consider `CCN(C)N=O`, for which the Potency result in test [1] and in [4] was “inactive” in each case. Besides, the result in test [2] and in test [7] was inactive.

As for `O=C(CBr)OCc1ccccc1`, the Potency result in test [1], in test [9], in [3], in test [4] and in [5] was “inactive” throughout. Further, the outcome in [7] was inactive.

For `O=NN1CCNCC1`, the Potency entry in test [1], in test [3], in test [4] and in test [5] was “inactive” throughout. Moreover, the call in test [2] and in [6] was inactive.

Regarding `COCCOCCO`, the Potency result in test [9] is “inactive”. In addition, the compound was called inactive in test [7].

With `CC(C)(C)c1cc([N+](=O)[O-])cc([N+](=O)[O-])c1O`, in [2], the result was inactive. Also, in test [3], the Potency entry was “inactive”.

As for `O=C(CCl)c1ccc(Cl)cc1Cl`, the Potency entry in test [1] is “inactive and 18.8 µM (active)”; in test [3] it was 10.7 µM (active); in test [4], 11.9 µM (active); in [8], 10.6 µM (active). Besides, the Potency result in [10] and in test [5] was “inactive” throughout. The compound was called inactive in test [2].

Regarding `CC1(C)[C@H](C=C(Cl)Cl)[C@@H]1C(=O)O[C@@H](C#N)c1cccc(Oc2ccccc2)c1`, the Potency entry in test [1], in [3] and in test [5] was “inactive” each time. Moreover, the compound was classed as inactive in [2]. Moreover, in test [8], the Potency is 54.5 µM (active).

With `O=[Se]=O`, the Potency entry in test [1], in test [10], in [9], in [3] and in test [5] was “inactive” each time. The result in test [7] and in [6] was inactive.

As for `C=CC[C@]1(O)CC[C@H]2[C@@H]3CCC4=CC(=O)CCC4=C3C=C[C@@]21C`, the Potency result in test [1], in [10], in [3] and in test [5] was “inactive” in each case. Moreover, the outcome in [2] and in test [6] was inactive.

Regarding `COc1nn(C(=O)NS(=O)(=O)c2ccccc2OC(F)(F)F)c(=O)n1C`, the Potency result in test [1], in test [10], in [3], in test [4] and in [5] was “inactive” each time. The compound was classed as inactive in test [2] and in test [6].

Take `CCCCOC(=O)c1ccccc1C(=O)OCc1ccccc1`: the Potency entry in test [1], in test [10], in test [3], in test [4] and in test [5] was “inactive” throughout. The compound was called inactive in test [7] and in test [6].

Regarding `CC(C)(CCl)C(=O)Cl`, the Potency result in test [1], in [3], in [4], in [8] and in [5] was “inactive” in each case. The compound was called inactive in test [7].

Regarding `O=C(Nc1ccccc1)Nc1cnns1`, the Potency entry in test [1], in [10], in [4] and in test [8] was “inactive” each time. For the same compound, the outcome in [7] and in [6] was inactive.

Turning to `OCCCBr`, the Potency entry in [1], in test [4], in test [8] and in test [5] was “inactive” throughout.

As for `[CH3][Sn]([CH3])([Cl])[Cl]`, the Potency entry in test [1], in test [10], in test [3] and in test [5] was “inactive” each time. Further, in [7], the call was inactive.

As to `IC(I)=C(I)I`, the Potency in test [1] is 11 µM (active); in [10] it was 17.4 µM (active); in [4], 3.86 µM (active); in test [8] it was 2.73 µM (active); in [5] it was 24.5 µM (active).

As for `Oc1ccc(Cl)c(Cl)c1Cl`, the Potency entry in test [10], in test [3] and in test [5] was “inactive” throughout. Further, the result in test [7] and in test [6] was inactive. For the same compound, the Potency in test [8] was 50.3 µM (active).

Turning to `ClCc1ccccc1`, the Potency result in test [1], in test [10], in test [9], in test [4] and in test [5] was “inactive” throughout. The call in test [7] and in test [6] was inactive.

Regarding `II`, the Potency entry in test [1], in test [10], in [9] and in test [3] was “inactive” throughout.

As to `O=Cc1ccc(Cl)cc1Cl`, the Potency entry in test [1], in [10], in test [3], in test [4], in test [8] and in test [5] was “inactive” in each case. Also, the result in test [7] and in [6] was inactive.

For `CC(O)(CS(=O)(=O)c1ccc(F)cc1)C(=O)Nc1ccc(C#N)c(C(F)(F)F)c1` (configuration not stated), the Potency entry in [1], in test [3], in test [4] and in [5] was “inactive” each time. Besides, in [6], the compound was classed as inactive.
